Results taken from PubChem BioAssay (NCATS).
Results filed as inconclusive are left out. Entries that show only a call come without a potency. Calls of active or inactive are those of the source. Calls follow the shape of the dose curve; as a rule, active = well fitted inhibition curve with a large enough effect; inconclusive = small, poorly fitted or top-dose-only effect; inactive = flat fitted curve, though single readings scatter.

test: Primary qHTS for inhibitors of nuclear receptor binding SET domain protein 2 (NSD2) in an isogenic RCH-ACV NSD2 p.E1099K mutant (9B) (AID 1645876); conditions: RCH-ACV (leukaemia line) NSD2 E1099K (9B) viability, CellTiter-Glo, 72 h; series mostly up to 44.9 µM; also: nearly all actives have a fitted effect of over 70% in size

SMILES | Potency | outcome | activity change, negative = viability loss
CC1(C)CCC[C@@]2(C)[C@H]1[C@H](O)C=C1COC(=O)[C@@]12O | inactive |  | 
CC1(C)C[C@H]2C3=CCC4[C@@]5(C)CC[C@H](O[C@H]6O[C@H](C(=O)O)[C@@H](O)[C@H](O)[C@H]6O[C@H]6O[C@H](CO)[C@@H](O)[C@H](O)[C@H]6O[C@@H]6O[C@H](CO)[C@@H](O)[C@H](O)[C@H]6O)[C@](C)(CO)C5CC[C@@]4(C)[C@]3(C)CC[C@@]2(C)[C@H](O[C@@H]2OC[C@H](O)[C@H](OC3O[C@H](CO)[C@@H](O)[C@H](O)[C@H]3O)[C@H]2O)[C@@H]1O (stereo not given in full) |  | inactive [at 9.23 µM] | 
Cc1c(CN(C)C(=O)/C=C/c2cnc3c(c2)CCC(=O)N3)oc2ccccc12 | inactive |  | 
CC(=O)OC[C@@]12[C@@H](OC(C)=O)C[C@@H](C)[C@](C)([C@@H]3C[C@H]4C=CO[C@H]4O3)[C@H]1CCC[C@]21CO1 | inactive |  | 
CC(C(=O)O)C1CCC2(C)C3C(=O)C=C4C(CCC(=O)C4(C)C)C3(C)CCC12C (stereo not given) | inactive |  | 
CC12CCC3C(C)(C)C(O)CCC3(C)C1Cc1c(oc(C(=O)O)cc1=O)O2 (stereo not given) | inactive |  | 
COC(=O)C1=CO[C@@H](O[C@@H]2O[C@H](CO)[C@@H](O)[C@H](O)[C@H]2O)[C@@H]2[C@@](C)(O)[C@@H](O)C[C@]12O | inactive |  | 
COC(=O)[C@]12C(=O)C(C)=C(O)[C@@]1(C)C(C)=CC1[C@@]34CC[C@@H](OC(C)=O)C(C)(C)C3[C@H](C[C@]12C)OC4=O (stereo not given in full) | inactive |  | 
O=C(NN1CCCCC1)c1nn(-c2ccc(Cl)cc2Cl)c(-c2ccc(C#Cc3ccc(C(F)(F)F)cc3)s2)c1CNS(=O)(=O)N1CCCC1 | inactive |  | 
COC(=O)C12C(=O)C(C)=C(O)C1(C)C(C)=CC1C34CCC(OC3=O)C(C)(C)C4CCC12C (stereo not given) | inactive |  | 
CC1(C)CC2C(C1)C1(C)CCC13OC3(CO)C2O (stereo not given) | inactive |  | 
C/C=C1\[C@H](O[C@@H]2O[C@H](CO)[C@@H](O)[C@H](O)[C@H]2O)OC=C(C(=O)OC)[C@H]1CC(=O)OC | inactive |  | 
CC(C)c1cc2c(c(O)c1O[C@@H]1O[C@H](CO)[C@@H](O)[C@H](O)[C@H]1O)CC1(O)CCC(O)C(C)(C)C1CC2 (stereo not given in full) | inactive |  | 
CC1(CO)CC2C(O)C(=O)C3(CO)CC3(C)C2C1 (stereo not given) | inactive |  | 
CC(=O)OC[C@]12[C@H](OC(C)=O)C(=O)[C@@H]3[C@@H](OC(C)=O)[C@@]14O[C@@]3(C)COC(=O)c1cccnc1[C@@H](C)[C@H](C)C(=O)O[C@@H]([C@H](OC(C)=O)[C@@H]2OC(C)=O)[C@]4(C)O | inactive |  | 
O=C(O[C@H]1[C@@H]2C=CO[C@@H](O[C@@H]3O[C@H](CO)[C@@H](O)[C@H](O)[C@H]3O)[C@@H]2[C@@]2(CO)O[C@@H]12)c1ccc(O)cc1 | inactive |  | 
O=C1Nc2ccc(O)cc2O[C@H]1O[C@@H]1O[C@H](CO)[C@@H](O)[C@H](O)[C@H]1O | inactive |  | 
COc1cc2c(cc1O)C1(OC)Cc3ccc4c(c3C1N(C)CC2)OCO4 (stereo not given) | inactive |  | 
C=C(C(=O)O)C1CCC(C)C2CCC(=O)OC2(C)C1 (stereo not given) | inactive |  | 
C[C@@H]1C(=O)O[C@H]2[C@H]1CC[C@@]1(C)C(=O)C=C[C@](C)(O)[C@H]21 | inactive |  | 

SMILES | Potency | outcome | activity change, negative = viability loss
C[C@@H]1O[C@@H](O[C@H]2[C@H](O)[C@@H](O)[C@H](OC[C@H]3O[C@@H](OC(=O)[C@]45CCC(C)(C)C[C@H]4C4=CCC6[C@@]7(C)C[C@H](O)[C@H](O[C@@H]8O[C@H](CO)[C@@H](O)[C@H](O)[C@H]8O)[C@@](C)(C(=O)O)C7CC[C@@]6(C)[C@]4(C)CC5)[C@H](O[C@@H]4O[C@H](CO)[C@@H](O)[C@H](O)[C@H]4O)[C@@H](O)[C@@H]3O)O[C@@H]2CO)[C@H](O)[C@H](O)[C@H]1O (stereo not given in full) |  |  | -12.2% [at 9.23 µM] (inactive)
CC1C/C=C/C=C\CCCCC(O)C/C=C/C(=O)O1 (stereo not given) | inactive |  | 
CO[C@@]12CC3[C@@H]([C@@H](O)[C@@H](OC(C)=O)C4[C@](C)(COC(C)=O)CCC[C@]34C)[C@@H](C)C1=CC(=O)O2 (stereo not given in full) | inactive |  | 
C=C1C[C@@]23CC[C@@H]4[C@](C)(C(=O)O)CCC[C@@]4(C)C2=CC[C@H]1C3 | inactive |  | 
CC(C)=CCCC1(C)Oc2cc3c(c4c2C2C(O4)C(C)(O)CCC21)CN(C(CCC(=O)O)C(=O)O)C3=O (stereo not given) | inactive |  | 
COc1cc(C2Oc3c(O)cc(CCCO)cc3C2CO)ccc1O[C@H]1O[C@H](C)[C@@H](O)[C@H](O)[C@@H]1O (stereo not given in full) | inactive |  | 
CC1=CCC2C(C)(CO)CCCC2(CO)C1CO (stereo not given) | inactive |  | 
CC(/C=C/C1(O)C(C)CC(O)CC1(C)C)OC1OC(CO)C(O)C(O)C1O (stereo not given) | inactive |  | 
CC1(C)CC2C3=CCC4C5(C)CCC(OC6OC(CO)C(O)C(OC7OC(CO)C(O)C(OC8OC(CO)C(O)C(OC9OC(COC%10OC(CO)C(O)C(O)C%10O)C(O)C(O)C9O)C8O)C7O)C6O)C(C)(C)C5CCC4(C)C3(C)CCC2(C(=O)O)CC1O (stereo not given) |  | inactive [at 9.23 µM] | 
CC1OC(OC2C(C)OC(OC3C(OC(=O)/C=C/c4ccc(O)cc4)C(CO)OC(OC4(COC(=O)/C=C/c5ccc(O)cc5)OC(CO)C(O)C4O)C3OC3OCC(O)(CO)C3O)C(O)C2O)C(O)C(O)C1O (stereo not given) |  |  | -6.92% [at 9.23 µM] (inactive)
CN1CC[C@@H](NC(=O)Nc2ccc(C#N)cc2)C[C@@H]1c1nc2ccccc2[nH]1 | inactive |  | 
c1ccc(Cc2ncc3c(n2)CCNCC3)cc1 | inactive |  | 
COC(=O)CC1(O)C(=O)Nc2ccccc21 (stereo not given) | inactive |  | 
CC1CCC2C(C)(C)C(O)CCC2(C)C12Cc1c(O)cc3c(c1O2)C(N)=NC3 (stereo not given) | inactive |  | 
O=C(/C=C/c1ccccc1)OCC1=CC[C@@H]2C(C(=O)O)=CO[C@@H](O[C@@H]3O[C@H](CO)[C@@H](O)[C@H](O)[C@H]3O)[C@H]12 | inactive |  | 
C[C@@H]1O[C@@H](O[C@H]2[C@H](O[C@H]3CC[C@@]4(C)C(CC[C@]5(C)C4CC=C4C6CC(C)(C)CC[C@]6(C(=O)O[C@@H]6O[C@H](CO[C@@H]7O[C@H](CO)[C@@H](O[C@@H]8O[C@@H](C)[C@H](O)[C@@H](O)[C@H]8O)[C@H](O)[C@H]7O)[C@@H](O)[C@H](O)[C@H]6O)CC[C@]45C)[C@]3(C)CO)OC[C@H](O)[C@@H]2O)[C@H](O)[C@H](O)[C@H]1O (stereo not given in full) |  |  | -5.7% [at 9.23 µM] (inactive)
CC1CCC2C(C)(C)C(O)CCC2(C)C12Cc1c(O)cc3c(c1O2)CN=C3N (stereo not given) | inactive |  | 
CC1(CO)CC[C@]2(C(=O)O[C@@H]3O[C@H](CO)[C@@H](O)[C@H](O)[C@H]3O)CC[C@]3(C)C(=CCC4[C@@]5(C)CC[C@H](O[C@@H]6O[C@H](C(=O)O)[C@@H](O)[C@H](O)[C@H]6O)C(C)(C)C5CC[C@]43C)C2C1 (stereo not given in full) |  | inactive [at 9.23 µM] | 
CC1=C2C=C(CO)C(CO)CCC2(C)CCC1=O (stereo not given) | inactive |  | 
CC(/C=C/[C@]1(O)[C@@]2(C)CO[C@@]1(C)C[C@@H](O)C2)=C\C(=O)O[C@@H]1O[C@H](CO)[C@@H](O)[C@H](O)[C@H]1O | inactive |  | 
